{"source": "PubChem BioAssay (Tox21)", "note": "Inconclusive results are not listed. Entries that show only a call come without a potency. Calls of active or inactive are those of the source. The call rests on the fitted dose curve."}
{"assay": "p53 small molecule agonists, cell-based qHTS assay: qHTS cell viability counter screen (AID 1963581); further: nearly all actives have a fitted effect of over 45% in size", "settings": "p53RE-bla HCT-116 viability, ATP luminescence, 16 h; series mostly up to 66 µM", "description": "National Center for Advancing Translational Sciences [NCATS]\nDivision of Preclinical Innovation [DPI]\nU.S. Environmental Protection Agency [EPA]\nNational Institutes of Environmental Health Sciences [NIEHS]\nNational Toxicology Program [NTP]\nU.S. Food and Drug Administration [FDA]\np53, a tumor suppressor protein, is activated following cellular insult, including DNA damage and other cellular stresses. The activation of p53 regulates cell fate by inducing DNA repair, cell cycle arrest, apoptosis, or cellular senescence. The activation of p53, therefore, is a good indicator of DNA damage and other cellular stresses. The CellSensor p53RE-bla HCT-116 cell line (Invitrogen) contains a stably integrated beta-lactamase reporter gene under control of the p53 response elements. The activation of the reporter gene under culture conditions can be detected by fluorescence intensity. This cell line was used to screen the Tox21 compound library in a 1536-well plate format and to identify agonists that activate the p53 signaling pathway. The cytotoxicity of the Tox21 compound library against the p53 RE-bla HCT-116 cell line was tested in parallel by measuring the intra cellular ATP content in the same wells.\nTox21 Assay Protocol Summary:\nThe p53RE-bla cells were dispensed at 4,000 cells/5 ul/well in 1536-well black wall/clear bottom plates using a Multidrop dispenser. After the assay plates were incubated at a 37 C/5% CO2 incubator for 5 hours, 23 nL of compounds dissolved in DMSO, positive controls or DMSO only was transferred to the assay plate by a pin tool. The plates were incubated at 37 C for 16 hours. After 1 uL of LiveBLAzerTM B/G FRET substrate was added using a Flying Reagent Dispenser, the plates were incubated at room temperature for 2 hours, and fluorescence intensity was measured by an Envision plate reader. For cell viability readout that measures cytotoxicity, 4 ul/well of CellTiter-Glo reagent was added into the assay plates using a Flying Reagent Dispenser. After 30 min incubation at room temperature, the luminescence intensity in the plates was measured using a ViewLux plate reader."}
{"smiles": "CC(C)(c1ccc(Oc2ccc3c(c2)C(=O)OC3=O)cc1)c1ccc(Oc2ccc3c(c2)C(=O)OC3=O)cc1", "Potency": "inactive"}
{"smiles": "Cc1ccc(CCn2c3c(c4cc(Cl)ccc42)CN(C)CC3)cn1", "Potency": "inactive"}
{"smiles": "CC1=C(/C=C/C(C)=C\\C=C\\C(C)=C\\C(=O)O)C(C)(C)CCC1", "Potency": "inactive"}
{"smiles": "O=C(CN1CCN(Cc2ccc3c(c2)OCO3)CC1)N1c2ccccc2Sc2ccccc21", "Potency": "inactive"}
{"smiles": "CCCCCCCC/C=C\\CCCCCCCCN", "Potency": "inactive"}
{"smiles": "COc1ccc(C(=O)c2ccc(OC)cc2O)c(O)c1", "Potency": "inactive"}
{"smiles": "CCOC(=O)COC(=O)c1ccccc1C(=O)OCC", "Potency": "inactive"}
{"smiles": "CCCCCCCCCCCCCCCC(=O)OC[C@H](O)[C@H]1OC(=O)C(O)=C1O", "Potency": "inactive"}
{"smiles": "CN=C(NC#N)NCCSCc1csc(N=C(N)N)n1", "Potency": "inactive"}
{"smiles": "Nc1cc(C(F)(F)F)ccc1S", "Potency": "inactive"}
{"smiles": "O=C(O)CCN(C1(C(=O)NO)CCCC1)S(=O)(=O)c1ccc(Oc2ccc(F)cc2)cc1", "Potency": "inactive"}
{"smiles": "S=c1[nH][nH]c(=S)s1", "Potency": "inactive"}
{"smiles": "COCCOCC(OC)OC", "Potency": "inactive"}
{"smiles": "Nc1ccc(Cl)c([N+](=O)[O-])c1", "Potency": "inactive"}
{"smiles": "NCCOCCOCCN", "Potency": "inactive"}
{"smiles": "OC(CCN1CCCC1)(c1ccccc1)C1CCCCC1", "note": "(stereo not given)", "Potency": "inactive"}
{"smiles": "CCCCCCCC/C=C\\CCCCCCCCCCCC(=O)O", "Potency": "inactive"}
{"smiles": "Brc1ccccn1", "Potency": "inactive"}
{"smiles": "CCCCc1nc(Cl)c(CO)n1Cc1ccc(-c2ccccc2-c2nn[nH]n2)cc1", "Potency": "inactive"}
{"smiles": "CCOCCn1c(C2CCN(CCc3ccc(C(C)(C)C(=O)O)cc3)CC2)nc2ccccc21", "Potency": "inactive"}
{"smiles": "Cc1nc2n(c(=O)c1CCN1CCC(C(=O)c3ccc(F)cc3)CC1)CCS2", "Potency": "inactive"}
{"smiles": "CCCCCCCCCCCCCCCCCC(=O)OCCCCCCCCCCCCCC(C)C", "Potency": "inactive"}
{"smiles": "N#CCC(=O)NN", "Potency": "inactive"}
{"smiles": "CCC1(CO)COCOC1", "Potency": "inactive"}
{"smiles": "CC(C)Nc1cccnc1N1CCN(C(=O)c2cc3cc(NS(C)(=O)=O)ccc3[nH]2)CC1", "Potency": "inactive"}
{"smiles": "CCN(CC)CCNC(=O)c1cc(Br)c(N)cc1OC", "Potency": "inactive"}
{"smiles": "CN1C(=O)OC(C)(C)C1=O", "Potency": "inactive"}
{"smiles": "O=C1CCCN1CCO", "Potency": "inactive"}
{"smiles": "CC1=CC[C@H](C(C)C)C=C1", "Potency": "inactive"}
{"smiles": "CCOC(=O)CS", "Potency": "inactive"}
{"smiles": "Cc1nc(-c2ccc(OCC(C)C)c(C#N)c2)sc1C(=O)O", "Potency": "inactive"}
{"smiles": "CCCC(C(=O)OCCN(CC)CC)(c1ccccc1)c1ccccc1", "Potency": "inactive"}
{"smiles": "CCCCCCCCCCCc1ccccc1", "Potency": "inactive"}
{"smiles": "CC(=O)OC(C)(C)C", "Potency": "inactive"}
{"smiles": "NC(N)=NC(=O)Cc1c(Cl)cccc1Cl", "Potency": "inactive"}
{"smiles": "CC(C)(C)C(=O)CC(=O)C(C)(C)C", "Potency": "inactive"}
{"smiles": "COc1ccc(/C(C)=C/C(=O)O)c(OC)c1", "Potency": "inactive"}
{"smiles": "COC(=O)CCc1ccc(OCC(O)CNC(C)C)cc1", "note": "(stereo not given)", "Potency": "inactive"}
{"smiles": "CCOC(=O)Cc1cccc2ccccc12", "Potency": "inactive"}
{"smiles": "CC1=CC(=O)CC(C)(C)C1(O)/C=C/C(C)=C\\C(=O)O", "note": "(stereo not given)", "Potency": "inactive"}
